Assay outcomes (PubChem BioAssay)
Most compounds without a hit are left out; they make up all but 2.9% or so of the library.
KDM5B inhibitor – KDM5B demethylase inhibition; AID 1347165; Potency, µM (doses to about 57.7 µM), most hits filed as inhibitors; Q9UGL1; hit rate 2.6% among 220,000; KDM5B demethylase, FDH-coupled NADH fluorescence (FDH is formaldehyde dehydrogenase); further: nearly all actives have a fitted effect of over 70% in size
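Measured: NADH fluorescence change, 30 min, RT. System: KDM5BΔAP 200 nM final, H3K4me3 peptide, α-KG, Fe(II), ascorbate, NAD⁺ plus FDH, pH 7.5 HEPES. Compounds: titrated, 10 min pre-incubation with enzyme.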
IP6K1 inhibitor – blocks human inositol hexakisphosphate kinase 1 | AID 1645851 | hit rate 0.81% among 140,000 | activity change, % (series mostly up to about 58 µM) | Q92551 | IP6K1 kinase, ADP-Glo luminescence, 2 h; active compounds read low; in the data active means activity change below about -25%
Target sequence (Q92551 whole entry, looked up): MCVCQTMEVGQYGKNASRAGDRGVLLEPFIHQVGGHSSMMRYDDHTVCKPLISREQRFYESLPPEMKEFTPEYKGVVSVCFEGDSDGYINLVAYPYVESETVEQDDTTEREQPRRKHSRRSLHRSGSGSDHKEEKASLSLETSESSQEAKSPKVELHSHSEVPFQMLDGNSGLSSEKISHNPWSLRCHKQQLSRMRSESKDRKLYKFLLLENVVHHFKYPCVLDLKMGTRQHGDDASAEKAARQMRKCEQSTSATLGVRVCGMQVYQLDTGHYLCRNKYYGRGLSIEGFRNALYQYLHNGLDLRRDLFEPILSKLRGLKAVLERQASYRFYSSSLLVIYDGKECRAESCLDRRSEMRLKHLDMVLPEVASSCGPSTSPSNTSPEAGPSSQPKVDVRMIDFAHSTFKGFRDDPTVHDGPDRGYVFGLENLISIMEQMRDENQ
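ADP-Glo luminescence measures ADP made by human IP6K1 during a 2 h RT reaction with ATP/IP6 (mix at 1.3 mM/130 uM); top library doses 57.5 and 19.1 uM final.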
SNCA expr inh – inhibitors of alpha-synuclein (SNCA) gene expression. AID 1671194. Potency, µM (top dose mostly 57.2 µM), hits mostly inhibitors. hit rate 0.17% among 140,000. HEK-293 SNCA-luciferase knock-in, luminescence, 24 h; further: nearly all actives have a fitted effect of over 45% in size
HEK293 viab – counter-screen for SNCA expression inhibitors: cell viability | HEK-293-SNCA-luc viability, GF-AFC fluorescence, 24 h | Potency, µM (doses to about 57.1 µM), actives largely listed as cytotoxic | hit rate 0.12% among 150,000 | AID 1671193; further: nearly all actives have a fitted effect of over 30% in size
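HEK-293-SNCA-luc cells (1500/well) plated 24 h, then exposed 24 h to a dilution series; GF-AFC added 30 min at 37C, fluorescence 405/540 nm; normalised to medium-only and DMSO wells, Hill fit.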
Large screens that a line does not name were inactive. Unless noted, the call rests on the fitted dose curve; in most records, active means well fitted curve in the direction sought with a large enough effect; inconclusive means small, poorly fitted or top-dose-only effect, or another doubt; inactive means no such curve, though single readings can be large; an effect the other way counts as inactive or inconclusive.

CN1CC2(CCCN(Cc3cc4ccccc4n(C)c3=O)C2)OC1=O (centres undefined)	KDM5B inhibitor 22µM
O=C(NCCCc1ccccc1)c1ccc2nnc(-c3cncc(Cl)c3)n2c1	none (no result: KDM5B inhibitor)
CCCCOc1c(C(=O)c2c(F)cc(C)cc2F)cnc2n[nH]cc12	SNCA expr inh inconclusive (no result: KDM5B inhibitor)
CC(C)CNC(=O)c1cn2cc(-c3ccccc3)sc2n1	none (no result: KDM5B inhibitor)
COc1cccc(-c2ccc(C(=O)N3CCC(NC(=O)Nc4ccccc4F)CC3)cc2)c1	none (no result: KDM5B inhibitor)
COc1ccccc1NC(=O)Cn1nc2c3cc(F)ccc3n(Cc3cccc(C)c3)cc-2c1=O	none
CCCc1noc(-c2ccn3c(CNC(=O)c4ccccc4OC)nnc3c2)n1	KDM5B inhibitor 3.16µM
COc1ccc(CCC(=O)NCc2nnc3c(-c4nc(C5CC5)no4)cccn23)cc1	none
CC(C)c1ccc(CC(=O)N2CCCc3ncc(C(=O)Nc4ccccc4)cc32)cc1	KDM5B inhibitor inconclusive, SNCA expr inh inconclusive, HEK293 viab inconclusive
CN(C)c1ccc(-c2noc([C@@H]3CCCN3CC3CCCCC3)n2)cn1	KDM5B inhibitor 40µM
COCCN1CCCC[C@]2(C[C@H](CO)[C@H](c3ccccc3)N2C(=O)CC2CCCC2)C1=O	none (no result: KDM5B inhibitor, SNCA expr inh, HEK293 viab)
CSc1ccccc1-c1nc(C2CCOC2)no1 (centres undefined)	KDM5B inhibitor 28.2µM
CN(CC(=O)NC(=O)NCc1ccccc1)Cc1ccc(Cl)cc1Cl	none (no result: IP6K1 inhibitor, SNCA expr inh, HEK293 viab)
COc1ccc(F)cc1-c1ccc(CN2CCC(NC(=O)C(C)(C)C)C2)cc1 (centres undefined)	none (no result: KDM5B inhibitor, SNCA expr inh, HEK293 viab)
O=C(Cn1c(=O)n(-c2ccc(Cl)cc2)c(=O)c2c3c(sc21)CCC3)c1ccc(F)cc1	KDM5B inhibitor inconclusive, SNCA expr inh 20µM
C=CCNC(=O)c1cccc2c(C)nnn12	KDM5B inhibitor 32µM
O=C(NC1CCN(c2ccc3nnc(-c4ccccc4)n3n2)C1)c1ccc(Cl)nc1 (centres undefined)	none (no result: KDM5B inhibitor, SNCA expr inh, HEK293 viab)
Cc1ccc2nc(/C(C#N)=C\c3ccccc3)[nH]c2c1	none (no result: IP6K1 inhibitor, SNCA expr inh, HEK293 viab)
Cc1noc(-c2ccn3c(CNC(=O)COc4ccccc4)nnc3c2)n1	KDM5B inhibitor 13µM
CC1(C(=O)NCc2cccnc2)CN(Cc2ccccc2)Cc2ccc(N3CCOCC3)nc21 (centres undefined)	KDM5B inhibitor 25.1µM
CC(C)(C)C(O)CN1CCC(=O)N(Cc2ccccc2)Cc2sccc21 (centres undefined)	none (no result: KDM5B inhibitor, SNCA expr inh, HEK293 viab)
CC(C)(C)c1nc(C(=O)N2CCN(c3ncccn3)CC2)n2ccncc12	KDM5B inhibitor 79µM
CCC(C)C(=O)Nc1c(C(=O)OC)n(CC2CCCO2)c2ncc(NC(C)CCO)cc12 (centres undefined)	KDM5B inhibitor 6.3µM
C[C@H](C(=O)N1CCCC1)C1CC[C@@]2(C)Cc3sc(-c4ccccc4)nc3[C@@H](C)[C@@H]2[C@H]1O (some centres undefined)	KDM5B inhibitor 32µM, SNCA expr inh 4.5µM
CCNC(=O)Nc1ccc2c(c1)CN(Cc1ccccc1OC)C(=O)C(C)O2 (centres undefined)	KDM5B inhibitor 28.2µM
CN(Cc1cccc(CCN)c1)Cc1cccc2ncccc12	none
COc1ccc(Cc2nc3nccc(-c4ccc(OC)cc4)n3n2)cc1	KDM5B inhibitor 14µM
COC(=O)N1CCN(c2nccc(Nc3ccccc3F)n2)CC1	HEK293 viab inconclusive (no result: KDM5B inhibitor)
COc1ccc(NC(=O)C2(C)CCc3cnc(NCc4ccccc4)nc32)cn1 (centres undefined)	KDM5B inhibitor 40µM, HEK293 viab inconclusive
CCN(CC)CCNC(=O)CCc1cc2cc(OC)ccc2[nH]c1=O	KDM5B inhibitor 28µM
CNC(=O)c1cccc(-c2cnc(Nc3ccc(F)c(Cl)c3)c3c2CCO3)c1	KDM5B inhibitor 35µM, HEK293 viab inconclusive
CCNc1cc(N2CCC(CCC(=O)NCc3ccc(OC)cc3)CC2)ncn1	SNCA expr inh inconclusive
O=C(c1ccncc1)N1CCC2(CC1)CC(N(Cc1ccc(F)cc1)C1CC1)CCO2 (centres undefined)	KDM5B inhibitor 31.6µM
CN1[C@@H](CCC(=O)N2CCN(c3ccccn3)CC2)CNC(=O)[C@@H]2[C@H]1CCN2Cc1cccs1	KDM5B inhibitor 28µM
COc1ccc(C(=O)Nc2ccc(-c3noc([C@@H]4CCCN4CC4CCCCC4)n3)cn2)cc1	KDM5B inhibitor 32µM
O=C1[C@H]2CN(Cc3ccc(F)cc3)C[C@H]2C(=O)N1CCN1CCc2ccccc2C1	KDM5B inhibitor inconclusive
COCCNC(=O)CCc1cc2cc(OC)ccc2[nH]c1=O	KDM5B inhibitor 32µM
CC1(CCCCc2ccccc2)COc2ccc(C(=O)NCc3cccnc3)cc2N1 (centres undefined)	KDM5B inhibitor 28.2µM
CCN(CC)CCNC(=O)c1ccc2c(c1)N(S(C)(=O)=O)CC2	KDM5B inhibitor 28µM
Cn1ncc2c(C(=O)NCc3cccc(Cl)c3)cc(-c3ccccc3F)nc21	none (no result: KDM5B inhibitor, SNCA expr inh, HEK293 viab)
CCNc1ncnc2sc3c(c12)CCN(C(=O)CCOC)C3	KDM5B inhibitor inconclusive
COC(=O)C[C@@H]1CCN(C(=O)COc2ccccc2)C[C@@H]1CC1=NCCc2cc(OC)c(OC)cc21	KDM5B inhibitor 25.1µM
CN1CCN(Cc2ccc(-c3cnc4c(OCc5ccccc5)nccn34)cc2)CC1	KDM5B inhibitor 32µM
CCCNc1cc(N2CCC(CCC(=O)NCC)CC2)ncn1	SNCA expr inh 2.5µM
CC(C(=O)NCc1ccccc1Cl)n1ccc2cc(S(=O)(=O)N3CCCCC3)ccc21 (centres undefined)	none
COc1cccc(CNC(=O)C2CCN(C(=O)c3ncn4c3COC(c3ccccc3)C4)CC2)c1 (centres undefined)	none
CCCCOC(=O)N1C[C@@H](C(=O)OCC)[C@@H]2Oc3cc(OC)ccc3[C@@H]21	none (no result: KDM5B inhibitor, SNCA expr inh, HEK293 viab)
O=C(NCCC(=O)N1CCN(c2ncccn2)CC1)c1ccc(Br)cc1	none (no result: IP6K1 inhibitor, SNCA expr inh, HEK293 viab)
COCCNc1cc(-c2noc([C@@H]3CCCN3Cc3ccccn3)n2)ccn1	KDM5B inhibitor 32µM
CCc1ccc([S+](=O)([O-])c2nnn3c2nc(NCCCOC)c2ccccc23)cc1	KDM5B inhibitor 89.1µM
CC(C)N1CC[C@@H]2[C@H]1C(=O)NC[C@H](CCC(=O)N1CCN(c3ccccn3)CC1)N2C	KDM5B inhibitor 32µM
C=CCOc1cc(C)c2c(c1C)[C@H](O)C([C@H](C)C(=O)NCCOC)CC2 (some centres undefined)	none
O=C(N[C@H]1CCN2C(=O)c3cc(-c4cccs4)ccc3NC(=O)[C@H]12)C1CCCC1	KDM5B inhibitor 40µM
COc1ccccc1-c1ccc(C(=O)N2CCC(N[S+](=O)([O-])c3cccs3)CC2)cc1	none (no result: KDM5B inhibitor)
N#Cc1ccc(N2C[C@@H]3OCC(=O)N(CC4CCCCC4)[C@@H]3C2)nc1	KDM5B inhibitor 35µM
CC(=O)NCC(=O)N1C2CCC1c1cc(Nc3ncc(C(F)(F)F)c(NC4CCC4)n3)ccc12 (centres undefined)	HEK293 viab inconclusive (no result: KDM5B inhibitor, SNCA expr inh)
Cc1cn2nc(C(=O)N3CCN(c4ccccc4F)CC3)cc2c(N2CCCC2)n1	KDM5B inhibitor 32µM, SNCA expr inh inconclusive
COC[C@@H]1CN(c2cnccn2)C[C@H]1C(=O)NCc1ccc(C)c(C)c1	KDM5B inhibitor 18µM
COC(=O)c1ccccc1NC(=O)N1CCC[C@@H](O)[C@H](NC(=O)c2ccc(OCc3c(C)noc3C)cc2)C1	KDM5B inhibitor 22µM
